Screening data from PubChem BioAssay.
CSC inhib – blocks cancer stem cells | cancer stem cell-like cells viability, luminescence | 1.1% of 300,000 active | inhibition, % at 7.5 µM | AID 2717; in the data active = inhibition above about 75%; tested in HMLE shEcad cells
SKKanGAS inh – blocks kanamycin growth of S. pyogenes SKKanGAS strain; BacTiter-Glo, 6 h; inhibition, % at 7.5 µM; 1.3% of 300,000 active; AID 1662;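 active = mean replicate score, as percent of positive control median, at least 50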;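 note: strain carries kanamycin resistance gene driven by streptokinase promoter and grows in 40 µg/ml kanamycin; loss of luminescence reflects streptokinase promoter inhibition or plain growth inhibition; 0% = median of DMSO wells and 100% = positive control at its reference dose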
IEC-6 cytotox – kills IEC-6 intestinal cells in KLF5 counter-screen; 0.78% of 290,000 active; AID 1825; inhibition, % at 5 µM; IEC-6 cytotoxicity, luminescence viability;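 note: 0% = plate median of test compound wells and 100% = cytotoxic reference compound wells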
aSyn 5UTR inh – 5' untranslated region of α-synuclein, MLPCN primary screen; alpha-synuclein 5'UTR reporter, inhibitor activity; inhibition, % (tested at 7.5 µM); 0.82% of 300,000 active; AID 1813; in the data active = inhibition above about 60%;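 note: H4 neuroglioblastoma cells stably carrying SNCA 5'UTR luciferase fusion; 0% = DMSO wells and 100% = positive control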
KLF5 inh – inhibitors of KLF5 expression | DLD-1 KLF5 promoter-luciferase reporter, luminescence | inhibition, % at 5 µM | 0.23% of 290,000 active | AID 1700;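 active = inhibition above a per-plate limit of that plate's mean compound inhibition plus 3 SD, cut at about 60% in these data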;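 note: 0% = DMSO wells and 100% = LY294002 at 200 µM; higher means less KLF5 promoter-driven luciferase light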
IEC-6 cytotox cf – IEC-6 cytotoxicity, confirmation assay; shares compounds with IEC-6 cytotox; IEC-6 rat intestinal epithelial viability, luminescence; inhibition, % at 5 µM; 63% of 1,900 active; AID 1907;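 note: 0% = vehicle and 100% = reference cytotoxic drug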
The depositor's hits bear a star; . = not tested or not shown; ! = a repeat was not active. An excerpt weighted towards active compounds, which were near 3% of everything screened. Cut-off read from the data, not from the text of the source, unless noted: active = inhibition above about 22%; inactive = the rest.

SMILES | CSC inhib | SKKanGAS inh | IEC-6 cytotox | aSyn 5UTR inh | KLF5 inh | IEC-6 cytotox cf
CC(C)(C)OC(=O)NCCCC[C@H](NC(=O)c1[nH]cnc1C(=O)N[C@@H](Cc1ccccc1)C(=O)OC(C)(C)C)C(=O)OC(C)(C)C | 30.1 | 38.3 | . | 23.3 | . | .
CC1(C)[C@@H](O)CC[C@]2(C)[C@H]3C(=O)C=C4[C@@H]5C[C@@](C)(C(=O)O)CC[C@]5(C)CC[C@@]4(C)[C@]3(C)CC[C@@H]12 | -5.1 | 15.4 | 3.7 | -18.3 | -11.3 | .
CCNC(=S)NNC(=O)c1cc(-c2cccc(OC)c2)nc2ccccc12 | 4.9 | 24.6 | -0.6 | -55.2 | -10.2 | .
COc1cc(CN2CCc3ccccc3C2)ccc1O | 22.2 | 1.5 | 29.7* | -38.6 | 18.7 | 15.9
CCn1c(COc2ccc(=O)n(-c3ccccc3)n2)n[nH]c1=S | -6.2 | 4.1 | -2.4 | 14.7 | -6.5 | .
O=C(c1cc([N+](=O)[O-])ccc1Cl)N1CCc2ccccc21 | -9.4 | 8.7 | 1.1 | 23.4 | -19.4 | .
CCN1CCN(Cc2ccc(NC(=O)c3ccc(C)c(NC(=O)C(=O)c4c[nH]c5ccccc45)c3)cc2C(F)(F)F)CC1 | 101.7*! | 83.0* | 54.8* | 111.6* | -28.0 | -0.5
O=C(Cc1ccc(-n2cccc2)cc1)NCc1ccccc1Cl | 58.3 | -9.4 | 28.7* | -23.8 | -24.2 | 31.6*
O=C(Nc1cccc(Cl)c1)c1cccc(Oc2ccc([N+](=O)[O-])cc2Cl)c1 | 63.1 | 2.7 | 2.5 | 13.4 | -22.6 | .
COc1ccc(C(=O)Oc2c(CN3CCOCC3)cc(Cl)c3cccnc23)cc1 | 14.4 | -14.4 | 13.7 | 54.2 | 9.4 | .
Cc1ccc(S(=O)(=O)Nc2ccc(O)c3ccccc23)c(C)c1 | 31.4 | 10.6 | 1.8 | 14.1 | -29.4 | .
Cn1c(=O)n(C)c2cc(/C=N/N=C3/NC(=O)C(CC(=O)O)S3)ccc21 (stereo not given) | 2.5 | -0.5 | -7.5 | -15.3 | 8.5 | .
CC(=O)c1ccc(NC(=O)c2cc(Cl)sc2Cl)cc1 | -4.6 | -1.5 | 9.2 | -155.8 | -102.8 | .
Cn1cc([N+](=O)[O-])c(C(=O)Nc2nc(-c3ccc(Cl)cc3)cs2)n1 | 103.0* | 32.4 | 36.6* | 62.8* | 2.4 | 56.4*
CC(=O)n1cc(N(C(=O)CCl)c2ccc([N+](=O)[O-])cc2)c2ccccc21 | 40.8 | 7.9 | -1.0 | 37.4 | -13.6 | .
O=S(=O)(c1cccs1)N1CCN(c2ccc(O)cc2)CC1 | 60.7 | 3.4 | 24.3* | 18.6 | -7.1 | 5.8
CCN1CCN(c2ccc(S(=O)(=O)N3CCCC3)cn2)CC1 | 0.6 | -2.6 | -7.1 | 12.9 | -16.4 | .
O=[N+]([O-])c1cnn(-c2nc(-c3ccccc3)cc(C(F)(F)F)n2)c1 | -8.7 | -5.7 | -0.4 | 2.4 | -2.1 | .
Cc1cc(C)c(S(=O)(=O)Nc2ccc3c(c2)CCC3)c(C)c1 | 45.6 | 11.9 | 5.3 | -2.4 | -4.3 | .
Cc1cc(C)c2c(c1)/C(=N/NC(=O)c1cc(C)oc1C)CCC2 | 0.2 | 17.1 | 14.7 | -11.5 | -21.0 | .
O=C(CCc1nc2ccccc2s1)Nc1cccnc1 | 2.8 | -3.2 | 2.4 | -21.9 | 1.8 | .
Cc1ccc(C(=O)CC(Nc2ccc(F)cc2)c2ccccc2)cc1 (stereo not given) | -0.7 | -5.8 | -3.1 | -32.5 | 10.6 | .
CC(=O)/C(=N\Nc1ccc(C)cc1)Sc1nncn1C | -16.1 | 0.0 | -3.3 | -28.8 | -8.0 | .
CC(=O)c1c(C)cc(C)c(CSc2nc(C)cc(=O)[nH]2)c1C | 4.0 | -1.5 | 29.9* | 3.4 | -19.1 | 20.0
Cc1ccc(OCC(=O)NNC(=S)NC(=O)C2CC2)c(C)c1 | 0.3 | . | 35.8* | . | 25.8 | 13.5
SMILES | CSC inhib | SKKanGAS inh | IEC-6 cytotox | aSyn 5UTR inh | KLF5 inh | IEC-6 cytotox cf
Nc1[nH]n(-c2ccccc2)c(=O)c1N=Nc1ccc2c(c1)OCCO2 | 7.6 | 1.8 | 5.4 | -24.8 | -124.9 | .
O=C(NCCN1CCOCC1)C(=O)NCC1OCCN1S(=O)(=O)c1ccccc1 (stereo not given) | -7.1 | -3.2 | -6.0 | 7.5 | -8.1 | .
CCSc1ncc(/C=N/Nc2ccccc2)n1C | -2.7 | 9.7 | 7.3 | -109.0 | 17.8 | .
Cc1ccc(Cl)cc1N1CCN(Cc2nnnn2Cc2ccco2)CC1 | 18.5 | -4.4 | -2.3 | -2.0 | -14.8 | .
CCCC(=O)NC(c1ccccc1)c1c(O)ccc2ccccc12 (stereo not given) | 4.3 | -1.3 | 1.5 | 7.9 | -16.1 | .
Cc1ccc(NC(=O)Cc2noc3ccccc23)nc1 | -0.2 | 1.6 | 23.3* | -69.2 | -5.5 | 5.2
CCc1c(C(=O)NC2CCCc3ccccc32)[nH]c(C)c1C(C)=O (stereo not given) | 22.0 | 19.4 | 46.7* | 64.2* | 25.1 | 18.1
COc1cccc(Nc2nc(N)nc(-c3oc4ccccc4c3C)n2)c1 | . | 6.6 | 24.7* | -24.6 | -41.8 | 34.6*
CC12CCC(C(=O)NC3CCCCC3)([C@H](Br)C1=O)C2(C)C (stereo not given in full) | -13.7 | -0.5 | -12.1 | 16.9 | -5.4 | .
CC(C)c1ccc(/C=C/C2=NNC(=O)CC2)cc1 | 12.4 | 7.9 | 54.8* | 87.4* | -119.5 | 37.0*
CCc1nnc(NC(=O)c2cc(Cl)ccn2)s1 | 17.5 | 3.4 | 30.7* | -19.6 | -86.9 | 18.4
